Screen size: about 360,000 compounds; about 11,000 (3.1%) were called active. Roughly 4% stayed inconclusive and do not appear here. Only a selection was taken, and actives are over-represented in it overall. A number with no mark means an inactive call. Calls follow the shape of the dose curve; as a rule, active = well fitted inhibition curve with a large enough effect; inconclusive = small, poorly fitted or top-dose-only effect; inactive = no such curve, though single readings can be large or run the other way.
Target: Schistosoma mansoni thioredoxin glutathione reductase (TGR) (UniProt Q962Y6)
Assay: qHTS Assay for the Inhibitors of Schistosoma Mansoni Peroxiredoxins; also: nearly all actives have a fitted effect of over 60% in size
Details: purified TGR, DTNB reduction, TNB absorbance 405 nm; series mostly up to 114 µM; activity change, negative = inhibition: at the top concentration
Summary of the method: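 First, TGR (20 nM dispensed) and NADPH were mixed with compound. Second, a 15 min room-temperature incubation followed. Third, further NADPH and then DTNB were added to start the reaction. Finally, TNB absorbance was monitored kinetically.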
% is scaled to controls: 0 for no effect and ±100 for the full control effect; potency is read from the fitted curve at half-maximal effect.

SMILES | activity change, negative = inhibition | Potency
COc1cn(CC(=O)Nc2cccc(C)c2C)c(CN2CCCCC2)cc1=O | 18.7% | –
Cc1oc2cc(Br)c(O)c(Br)c2c1C(=O)c1ccccc1 | – | 15.8 µM (active)
COC(=O)c1ccc(CSc2ccc3nnc(-c4ccccc4)n3n2)o1 | – | 56.2 µM (active)
O=C(NC1CCN(Cc2ccccc2)CC1)c1ccc(Cn2c(=O)c3ccccc3n(Cc3cccc(F)c3)c2=O)cc1 | -1.16% | –
CCC(C)NC(=O)CCCc1ccccc1 (stereo not given) | 0.801% | –
N#C/C(=C\c1cccc(F)c1)c1nc(-c2cc3c(ccc4ccccc43)oc2=O)cs1 | 6.2% | –
CCC(=O)N1CCc2cc(S(=O)(=O)NC(C(=O)Nc3ccc(C(C)=O)cc3)C(C)C)ccc21 (stereo not given) | -2.24% | –
CCC1=C/C(=C\c2ccc3c(c2)OCO3)C(=O)S1 | – | 28.2 µM (active)
Cc1cccc(OCCCC(=O)Nc2sc3c(c2C(N)=O)CCC(C)C3)c1 (stereo not given) | 0.261% | –
Cc1cccc(CCNC(=O)c2ccc3c(c2)nc2n3CCC(C)C2)c1 (stereo not given) | 7.13% | –
CCN1CCN(C(=O)C2CCCN(S(=O)(=O)c3ccc(OC)c(OC)c3)C2)CC1 (stereo not given) | 3.29% | –
CCOc1ccc(N(Cc2ccccc2)C(=O)c2nc(SCC)ncc2Cl)cc1 | 8.83% | –
Cc1ccc2c(=O)c(C(=O)c3ccc(F)cc3)cn(CC(=O)NC3CCCCC3)c2n1 | -0.574% | –
N#Cc1ccccc1Cn1cnc2nc3c(cc2c1=O)CCCC3 | -3.23% | –
Cc1cc(=O)[nH]c(N/N=C/c2c(C)nn(-c3ccccc3Cl)c2Cl)n1 | -10.1% | –
O=C(/C=C/c1ccc(Cl)cc1Cl)c1cccnc1 | – | 8.91 µM (active)
COc1ccc(C(=O)NCC(=O)N/N=C/c2ccc([N+](=O)[O-])o2)cc1OC | – | 17.8 µM (active)
CCN(c1ccc(Cl)cc1)S(=O)(=O)c1nnc(NC(=O)c2ccco2)s1 | 6.5% | –
CN1CCN(C(CNC(=O)c2ccccc2F)c2ccc3c(c2)OCO3)CC1 (stereo not given) | -3.13% | –
CN(Cc1ccccc1)C(=O)CCS(=O)(=O)c1cc(Br)cc2c1N(C(=O)C1CC1)CC2 | -20.2% | –
CCOC(=O)c1ccc(N2C(=O)c3n[nH]c(C)c3C2c2ccc(O)c(OC)c2)cc1 (stereo not given) | – | 11.2 µM (active)
COc1cccc(N2CC(NC(=O)/C=C\c3ccccc3)CC2=O)c1 (stereo not given) | 3.58% | –
CCOc1ccc(N2C(=O)CSC2=NC#N)cc1 | -3.07% | –
O=C(CSc1nc(-c2ccccc2)cs1)Nc1cccc([N+](=O)[O-])c1 | 7.7% | –
CCOC(=O)c1ccc(-c2ccc(/C=C(\C#N)C(=O)Nc3ccc(OCC)cc3)o2)cc1 | 8.1% | –

SMILES | activity change, negative = inhibition | Potency
O=[N+]([O-])c1c(NCCO)cc(Sc2nc3ccccc3s2)c2nonc12 | – | 0.1 µM (active)
O=C(CSc1oc(-c2ccco2)nc1S(=O)(=O)c1ccc(Cl)cc1)c1ccccc1 | -4.02% | –
Cc1ccc(CCNC(=O)c2ccc3c(c2)N(Cc2cc(C)ccc2C)C(=O)c2ccccc2S3=O)cc1 (stereo not given) | 9.69% | –
CCOC(=O)c1ccc(NC2=CC(c3ccc(OCC)cc3)N(c3ccc(C(=O)OCC)cc3)C2=O)cc1 (stereo not given) | -0.96% | –
Cc1ccc(OCCSc2nc(-c3cccs3)nc3cc(=O)[nH]n23)cc1Cl | 1.7% | –
COc1ccc(NC(=O)c2ccc3nc(C(C)C)oc3c2)cc1OC | -0.734% | –
COCCCn1c(CCC(=O)O)ccc1-c1ccc(F)cc1 | – | 44.7 µM (active)
O=C(CCCn1c(=O)c2cccn2c2cccnc21)NCc1ccc(F)cc1 | 5.29% | –
CCOC(=O)CSc1nc(C)c(Oc2ccc(Cl)cc2Cl)c(=O)[nH]1 | 0.0744% | –
Cc1ccc(C(=O)Nc2ccc(OCc3cc(=O)n4c(C)csc4n3)cc2)cc1 | 0.173% | –
C[C@@]12C(=O)N(c3cccc(Br)c3)C(=O)N1[C@H](c1ccc(Cl)cc1)[C@@H]1C(=O)N(C3CCCCC3)C(=O)[C@@H]12 | -24.8% | –
CC(C)CC(NS(=O)(=O)c1ccc2c(c1)oc(=O)n2C)C(=O)NCc1ccccc1Cl (stereo not given) | -2.66% | –
CCOC(=O)C(=CNNc1ccsc1C(=O)OC)C(=O)OCC | – | 20 µM (active)
CCn1c(NC(=O)c2ccccc2)c(-c2cccs2)c(=O)c2ccccc21 | 0.42% | –
Cc1ccc(NC(=O)Nc2ccc3oc(C)nc3c2)cc1 | -5.55% | –
Cc1cccc(C)c1NC(=O)CSc1nc2c([nH]1)c(=O)n(C)c(=O)n2C | 0.969% | –
COC(=O)[C@@]12CCCN1[C@H](c1ccc(-c3ccc(F)cc3)c(OC)c1)[C@H]1C(=O)N(C)C(=O)[C@H]12 | -15% | –
COc1ccc(-c2cn(-c3ccc(C)cc3)c(=O)n2CC(=O)Nc2ccc(OC)c(OC)c2)cc1 | -2.58% | –
Cc1ccc(F)cc1S(=O)(=O)N1CCC(c2nc3ccccc3s2)CC1 | -1.44% | –
COc1ccc(CNC(=O)CS(=O)Cc2nc(-c3cccc(C)c3)oc2C)cc1 (stereo not given) | -27.5% | –
COc1ccc(NC(=O)C2CCCN(S(=O)(=O)c3c(C)[nH]c(=O)[nH]c3=O)C2)c(OC)c1 (stereo not given) | 0.241% | –
COc1ccc(OCCCC(=O)Nc2nnc(C3CCCO3)s2)cc1 (stereo not given) | -23.5% | –
COc1ccc(-c2cc(C(F)(F)F)nc(S(C)(=O)=O)n2)cc1OC | – | 31.6 µM (active)
COc1ccc(CNC(=O)c2cc3c(=O)[nH]c4ccc(C)cc4c3s2)c(OC)c1 | 8.13% | –
Cc1cc(=O)n2[nH]c(-c3cccc(Cl)c3)cc2n1 | – | inactive
